What all share (design): scale not given: direction of the effect not stated beside the values
In test [1] the target is Protein translocase subunit SecA (Escherichia coli (strain K12)) (UniProt P10408). The test can be described thus: Assay to Identify E. coli SecA ATPase Inhibitors. The class given is functional. The following applies: 30 µM.
In test [2] the target is T1, Ubiquitin-activating enzyme e1, putative (Leishmania donovani (strain BPK282A1)) (UniProt E9BSI1).
T1 sequence (whole entry): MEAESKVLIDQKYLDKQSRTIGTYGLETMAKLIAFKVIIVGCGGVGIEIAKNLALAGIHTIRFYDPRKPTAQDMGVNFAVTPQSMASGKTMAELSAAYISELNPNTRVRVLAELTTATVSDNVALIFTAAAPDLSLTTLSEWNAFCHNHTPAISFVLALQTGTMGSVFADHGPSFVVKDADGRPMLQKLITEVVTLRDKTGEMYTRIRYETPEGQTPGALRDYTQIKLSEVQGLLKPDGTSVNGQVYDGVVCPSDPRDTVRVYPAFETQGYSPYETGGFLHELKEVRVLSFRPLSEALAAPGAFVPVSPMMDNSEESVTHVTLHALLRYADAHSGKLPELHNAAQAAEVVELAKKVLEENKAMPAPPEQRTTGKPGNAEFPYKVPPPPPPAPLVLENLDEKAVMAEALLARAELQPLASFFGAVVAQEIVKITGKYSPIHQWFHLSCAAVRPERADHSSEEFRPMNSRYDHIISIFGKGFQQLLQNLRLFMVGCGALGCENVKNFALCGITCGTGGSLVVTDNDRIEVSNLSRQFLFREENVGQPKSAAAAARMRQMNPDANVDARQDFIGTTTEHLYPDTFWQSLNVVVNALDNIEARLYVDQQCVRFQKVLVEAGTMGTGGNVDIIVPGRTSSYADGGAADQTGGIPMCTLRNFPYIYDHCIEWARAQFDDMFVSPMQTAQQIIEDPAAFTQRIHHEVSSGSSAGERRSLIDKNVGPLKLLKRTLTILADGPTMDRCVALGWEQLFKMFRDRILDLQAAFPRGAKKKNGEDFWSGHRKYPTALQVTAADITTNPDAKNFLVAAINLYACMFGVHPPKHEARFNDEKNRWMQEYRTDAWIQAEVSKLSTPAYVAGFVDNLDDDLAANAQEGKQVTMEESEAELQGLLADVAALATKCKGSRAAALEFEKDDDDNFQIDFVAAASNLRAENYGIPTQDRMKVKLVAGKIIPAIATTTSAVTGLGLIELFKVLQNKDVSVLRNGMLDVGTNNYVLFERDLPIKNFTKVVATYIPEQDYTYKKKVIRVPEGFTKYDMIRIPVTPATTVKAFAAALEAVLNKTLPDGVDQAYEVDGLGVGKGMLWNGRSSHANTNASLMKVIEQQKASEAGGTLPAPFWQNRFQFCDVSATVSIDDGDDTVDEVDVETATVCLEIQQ
The test can be described thus: Leishmania donovani Ubiquitin Activating Enzyme (LdE1). The class given is functional. As to conditions: 30 µM.

The target in test [3] is AMP-activated protein kinase, AMPK (Homo sapiens) (UniProt P54646+O43741+P54619+Q9UGJ0+Q9Y478+Q13131+Q9UGI9). The test can be described thus: AMP-dependent Kinase enzyme assay. An in vitro enzyme assay that detects ADP turnover that is directly proportional to AMPK activity. This uses naive AMPK that is activated during the assay with MK-8722. The class given is functional. The following applies: 30 µM.

Test [4] has as its target Sialic acid-binding Ig-like lectin 9 (Homo sapiens) (UniProt Q9Y336). The test can be described thus: Hs-Siglec9 ALPHAscreen SOP 20170721. As to conditions: 10 µM.
Test [5] relates to Trypanosoma cruzi. The test can be described thus: Trypanosoma cruzi phosphomannomutase and mannose-1-phosphate guanylyltransferase assay. The class given is functional. As to conditions: 10 µM.
For test [6], the target named is T2, Arginase-2, mitochondrial (Homo sapiens) (UniProt P78540).
T2 sequence (whole entry): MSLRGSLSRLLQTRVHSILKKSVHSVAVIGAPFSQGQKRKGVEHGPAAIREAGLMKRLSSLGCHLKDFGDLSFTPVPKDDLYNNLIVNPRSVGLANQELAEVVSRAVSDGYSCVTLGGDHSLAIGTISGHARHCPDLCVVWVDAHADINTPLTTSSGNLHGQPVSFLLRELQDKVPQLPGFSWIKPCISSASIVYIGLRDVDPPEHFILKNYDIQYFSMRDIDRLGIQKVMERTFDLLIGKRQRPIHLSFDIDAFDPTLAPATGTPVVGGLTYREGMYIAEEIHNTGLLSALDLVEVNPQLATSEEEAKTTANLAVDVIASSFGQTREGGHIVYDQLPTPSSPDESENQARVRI
The test can be described thus: in vitro enzyme assay to detect the production of urea directly proportional to the activity of Arginase II. Also: in the data most compounds retested in dose-response had high values. The class given is functional. As to conditions: 33.3 µM.

The target of test [7] is T3, Proteasome subunit beta (Trypanosoma cruzi) (UniProt O96673).
T3 sequence (whole entry): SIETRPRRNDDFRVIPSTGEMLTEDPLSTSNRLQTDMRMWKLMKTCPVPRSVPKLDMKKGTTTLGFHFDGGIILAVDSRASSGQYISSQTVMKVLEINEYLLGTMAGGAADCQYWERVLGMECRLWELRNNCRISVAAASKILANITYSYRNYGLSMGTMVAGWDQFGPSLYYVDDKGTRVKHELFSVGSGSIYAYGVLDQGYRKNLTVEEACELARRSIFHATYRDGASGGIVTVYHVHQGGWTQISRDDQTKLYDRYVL
The test can be described thus: Trypanosoma cruzi proteasome chymotrypsin-like activity (TcProtChymo) assay. Also: in the data most compounds retested in dose-response had high values. The class given is functional. The following applies: 9.37 µM.

For test [8], the species on record is Homo sapiens. The test can be described thus: To identify inhibition of the IFN signalling (Jak-Stat) pathway via expression of an eGFP reporter gene under the control of an IFN-stimulated response element (ISRE) containing MxA promoter. The class given is functional. The following applies: 30 µM.
In test [9] the target is T4, Tyrosyl-tRNA synthetase, putative (Trypanosoma cruzi (strain CL Brener)) (UniProt Q4DSP6).
T4 sequence (whole entry): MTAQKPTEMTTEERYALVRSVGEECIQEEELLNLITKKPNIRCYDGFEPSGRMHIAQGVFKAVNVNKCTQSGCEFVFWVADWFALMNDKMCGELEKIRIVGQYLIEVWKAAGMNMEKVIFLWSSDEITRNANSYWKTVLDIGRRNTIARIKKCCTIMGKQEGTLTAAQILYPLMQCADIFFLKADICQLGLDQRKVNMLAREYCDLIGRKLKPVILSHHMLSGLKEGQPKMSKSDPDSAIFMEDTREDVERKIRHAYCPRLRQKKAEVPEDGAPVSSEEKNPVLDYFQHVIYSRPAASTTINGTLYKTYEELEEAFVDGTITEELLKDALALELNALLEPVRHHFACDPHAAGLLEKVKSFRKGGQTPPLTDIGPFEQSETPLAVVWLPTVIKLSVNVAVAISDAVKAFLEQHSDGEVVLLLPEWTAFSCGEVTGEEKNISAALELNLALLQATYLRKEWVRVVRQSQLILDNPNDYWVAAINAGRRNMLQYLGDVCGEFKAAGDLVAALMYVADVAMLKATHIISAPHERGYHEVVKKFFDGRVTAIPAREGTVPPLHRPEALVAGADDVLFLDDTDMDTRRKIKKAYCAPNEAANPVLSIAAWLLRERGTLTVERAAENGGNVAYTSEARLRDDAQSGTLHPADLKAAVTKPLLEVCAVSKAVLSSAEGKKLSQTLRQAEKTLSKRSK
The test can be described thus: Trypanosoma cruzi tyrosyl tRNA synthetase (TcYRS) _High Tyrosine SOP. Also: in the data most compounds retested in dose-response had high values. The class given is functional. As to conditions: 30 µM.

Test [10] deals with T4, Tyrosyl-tRNA synthetase, putative (Trypanosoma cruzi (strain CL Brener)). The test can be described thus: Trypanosoma cruzi tyrosyl tRNA synthetase (TcYRS) SOP. The class given is functional. The following applies: 30 µM.
For test [11], the target named is Chromo domain-containing protein 1 (Saccharomyces cerevisiae (strain ATCC 204508 / S288c) (Baker's yeast)) (UniProt P32657). The test can be described thus: ScCHD-1 Enzyme Inhibition Assay. Also: in the data most compounds retested in dose-response had high values. The class given is functional. The following applies: 30 µM.

For some of these results: Entries with a potency or affinity are not part of this list.

Chain of Sialic acid-binding Ig-like lectin 9 (Homo sapiens) (Q9Y336 whole entry): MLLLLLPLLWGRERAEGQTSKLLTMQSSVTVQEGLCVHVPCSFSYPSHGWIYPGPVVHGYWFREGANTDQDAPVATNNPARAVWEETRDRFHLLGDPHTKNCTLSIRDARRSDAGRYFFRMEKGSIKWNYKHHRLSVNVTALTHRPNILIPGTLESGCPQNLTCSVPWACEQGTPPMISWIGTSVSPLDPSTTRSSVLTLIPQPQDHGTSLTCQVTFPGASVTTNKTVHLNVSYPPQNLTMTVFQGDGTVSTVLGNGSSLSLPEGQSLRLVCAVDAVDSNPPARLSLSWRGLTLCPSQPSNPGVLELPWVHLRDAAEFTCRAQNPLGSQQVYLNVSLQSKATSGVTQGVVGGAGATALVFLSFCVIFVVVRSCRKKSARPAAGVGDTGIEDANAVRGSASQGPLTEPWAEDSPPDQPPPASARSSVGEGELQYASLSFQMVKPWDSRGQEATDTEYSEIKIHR
Chain of Chromo domain-containing protein 1 (Saccharomyces cerevisiae (strain ATCC 204508 / S288c) (Baker's yeast)) (P32657 whole entry, the tested form may be a part): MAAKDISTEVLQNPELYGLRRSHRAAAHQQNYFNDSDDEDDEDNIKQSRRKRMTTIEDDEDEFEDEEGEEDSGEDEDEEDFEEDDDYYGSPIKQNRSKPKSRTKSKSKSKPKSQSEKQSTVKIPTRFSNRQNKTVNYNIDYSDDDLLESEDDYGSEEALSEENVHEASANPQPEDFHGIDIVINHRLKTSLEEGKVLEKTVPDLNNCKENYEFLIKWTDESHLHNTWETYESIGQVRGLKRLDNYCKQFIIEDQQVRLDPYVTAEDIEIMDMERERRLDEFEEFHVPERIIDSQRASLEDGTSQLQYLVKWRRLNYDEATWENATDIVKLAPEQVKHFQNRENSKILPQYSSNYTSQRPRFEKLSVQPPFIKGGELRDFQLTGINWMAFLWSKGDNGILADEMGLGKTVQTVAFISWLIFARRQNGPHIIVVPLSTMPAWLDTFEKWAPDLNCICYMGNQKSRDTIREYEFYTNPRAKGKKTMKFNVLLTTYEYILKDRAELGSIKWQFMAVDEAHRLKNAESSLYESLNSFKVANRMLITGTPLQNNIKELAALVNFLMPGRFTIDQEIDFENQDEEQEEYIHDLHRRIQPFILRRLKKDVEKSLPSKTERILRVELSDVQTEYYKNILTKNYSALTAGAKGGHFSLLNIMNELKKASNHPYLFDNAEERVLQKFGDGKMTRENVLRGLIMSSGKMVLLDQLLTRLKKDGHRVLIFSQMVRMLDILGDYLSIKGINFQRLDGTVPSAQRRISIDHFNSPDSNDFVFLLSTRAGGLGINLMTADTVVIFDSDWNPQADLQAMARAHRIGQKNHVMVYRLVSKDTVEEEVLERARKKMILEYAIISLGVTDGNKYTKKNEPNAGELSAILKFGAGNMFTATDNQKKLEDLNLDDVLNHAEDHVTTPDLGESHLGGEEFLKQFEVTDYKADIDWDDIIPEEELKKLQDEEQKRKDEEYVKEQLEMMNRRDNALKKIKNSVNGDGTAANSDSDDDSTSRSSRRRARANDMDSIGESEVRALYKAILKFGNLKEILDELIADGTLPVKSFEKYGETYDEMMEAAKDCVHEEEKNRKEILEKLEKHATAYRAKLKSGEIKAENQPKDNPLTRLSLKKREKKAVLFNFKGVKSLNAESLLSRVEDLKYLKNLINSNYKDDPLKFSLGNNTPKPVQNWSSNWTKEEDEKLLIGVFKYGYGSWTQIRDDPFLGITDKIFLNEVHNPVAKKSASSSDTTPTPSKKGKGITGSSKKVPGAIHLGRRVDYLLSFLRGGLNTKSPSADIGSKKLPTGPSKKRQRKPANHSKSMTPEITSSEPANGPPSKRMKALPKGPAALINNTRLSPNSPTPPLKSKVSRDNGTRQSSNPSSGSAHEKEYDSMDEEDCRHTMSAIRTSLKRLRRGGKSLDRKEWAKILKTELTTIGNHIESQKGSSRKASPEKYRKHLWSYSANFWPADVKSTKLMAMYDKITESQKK
Chain of Protein translocase subunit SecA (Escherichia coli (strain K12)) (P10408 whole entry): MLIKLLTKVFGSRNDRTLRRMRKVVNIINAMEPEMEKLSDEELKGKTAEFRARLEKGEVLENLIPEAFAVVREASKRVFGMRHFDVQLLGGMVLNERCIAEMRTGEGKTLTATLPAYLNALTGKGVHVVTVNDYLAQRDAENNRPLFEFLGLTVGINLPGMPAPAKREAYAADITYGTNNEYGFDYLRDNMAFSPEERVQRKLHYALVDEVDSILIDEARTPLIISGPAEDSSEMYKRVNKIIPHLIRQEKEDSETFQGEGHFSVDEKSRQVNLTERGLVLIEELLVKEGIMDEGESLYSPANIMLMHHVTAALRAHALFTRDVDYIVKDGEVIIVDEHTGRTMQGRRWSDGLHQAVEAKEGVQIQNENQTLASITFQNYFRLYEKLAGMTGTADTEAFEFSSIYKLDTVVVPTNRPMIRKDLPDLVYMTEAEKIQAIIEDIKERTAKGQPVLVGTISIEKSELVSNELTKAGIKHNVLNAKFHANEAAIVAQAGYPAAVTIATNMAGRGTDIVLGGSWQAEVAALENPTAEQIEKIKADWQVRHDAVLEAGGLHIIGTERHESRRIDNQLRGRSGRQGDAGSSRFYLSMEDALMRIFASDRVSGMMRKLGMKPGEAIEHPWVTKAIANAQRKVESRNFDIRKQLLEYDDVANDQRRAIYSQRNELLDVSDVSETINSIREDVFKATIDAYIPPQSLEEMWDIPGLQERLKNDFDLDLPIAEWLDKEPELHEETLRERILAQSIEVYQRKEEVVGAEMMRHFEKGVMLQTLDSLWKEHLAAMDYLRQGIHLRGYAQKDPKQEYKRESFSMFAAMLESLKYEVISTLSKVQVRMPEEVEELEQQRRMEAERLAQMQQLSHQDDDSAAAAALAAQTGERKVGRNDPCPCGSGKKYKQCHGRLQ

`Cc1cccc(NC2CCN(C(=O)Nc3cccc4[nH]ccc34)CC2)n1`: the Percent Effect in [1] is -6.98%; in [2], 17.7%; in test [3], -19.6%; in test [4], 10.2%; in [5] it was 6.7%; in test [6] it was -7.22%. Further, the Percent Effect in [7] was 3.85%; in test [8] it was -7.19%; in [9], 4.43%; in test [10] it was 16.5%; in [11] it was -8.65%.

In the case of `CCc1nc(C2CCCN2Cc2nccn2Cc2ccccc2)no1` (stereo not drawn), the Percent Effect is -0.608% in test [1]; 0% in test [2]; 1.64% in test [3]; 13.2% in test [4]; 2.25% in [5]; 0.21% in test [6]. Further, the Percent Effect in test [7] is 9.13%; in test [8], 10.5%; in [9] it was 2.86%; in test [10], 2.35%; in [11], 4.26%.

For the molecule `CCNC(=O)N1CCCCC1CCO` (stereo not drawn), the Percent Effect in [1] is 1.22%; in [2], 8.11%; in test [3] it was -0.623%; in test [4] it was 17.1%; in test [5], 5.99%; in test [6], 6.67%. Also, the Percent Effect in [7] is -0.69%; in test [8] it was -3.81%; in [9], 0.529%; in test [10], 7.32%; in [11], -10.1%.

On to `CC(=O)N1CCC(Oc2ccc(Cl)cn2)CC1`, for which the Percent Effect in [1] was -1.02%; in test [2], 5.48%; in [3] it was -4.62%; in test [4], 4.94%; in test [5], 4.5%; in test [6], 8.64%. Moreover, the Percent Effect in [7] is 3.19%; in test [8], 18.8%; in test [9] it was 3.23%; in test [10], 7.5%; in test [11], -4.92%.

In the case of `CNC(=O)[C@H]1C[C@@H]2CN(C(=O)c3ccco3)C[C@@H]2N1S(C)(=O)=O`, the Percent Effect in test [1] is -2.51%; in [2] it was 13.3%; in test [3] it was -0.761%; in test [4] it was -3.21%; in test [5] it was 3.48%; in test [6], 90.5%. Also, the Percent Effect in test [7] is 12.7%; in test [8], -4.85%; in [9] it was 6.25%; in [10], 17.5%; in test [11], -6.67%.

Regarding `C=Cc1ccc(C(=O)N2CCCC(Nc3ccc(OC)cc3)C2)cc1` (stereo not drawn), the Percent Effect in test [1] is -0.54%; in test [2], 8.11%; in [3], 29%; in test [4] it was 18.1%; in test [5] it was 5.41%; in test [6], -1.43%. Moreover, the Percent Effect in [7] was 3.28%; in test [8], 12.3%; in test [9], 10.1%; in test [10] it was 19.5%; in test [11] it was -8.46%.

As for `CCCNC(=O)CNc1cc(C#N)ccc1OCC`, the Percent Effect in test [1] was -6.04%; in test [2] it was 22.8%; in [3], -6.15%; in test [4] it was 3.16%; in [5], 4.82%; in [6], -6.46%. The Percent Effect in [7] was 11.7%; in test [8], 11.7%; in test [9] it was 4.43%; in test [10], 21.5%; in test [11], -7.89%.

Turning to `CCN(Cc1cccc(Cl)c1)Cn1nc(C)c2c(C)onc2c1=O`, the Percent Effect in test [1] is -8.55%; in test [2], 8.11%; in test [3], -4.63%; in test [4] it was 2.84%; in test [5], -3.68%; in test [6], -0.802%. For the same molecule, the Percent Effect in test [7] is -0.18%; in test [8], 14.3%; in [9], 1.48%; in test [10] it was 1.24%; in test [11] it was -6.67%.

The values above are taken from ChEMBL document CHEMBL3988442, “University of Dundee, Small-Polar-MMV Screening Library” (2021).
